Results reported in PubChem BioAssay.
Active and inactive are the calls of the source. Unless noted, the rule behind the calls is not given here.

What was measured:
[1] = resazurin metabolic signal in HepG2 cells – cell-based, resazurin fluorescence, 24 h, PK04 Diversity Set, profiling panel (AID 1172); settings: HepG2 viability, higher = more signal
[2] = budding yeast growth changes without added modifier – OD600, strain BY4716, 24 h, basal condition, primary screen (AID 1173); settings: S. cerevisiae BY4716 growth, OD600, 24 h; higher = more signal, called active from +8 up or from −8 down
[3] = viability profiling in MM1S myeloma cells – cell-based, resazurin fluorescence, basal, 24 h, PK04 Diversity Set, profiling panel (AID 1174); settings: higher = more signal, called active from +8 up or from −8 down;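 note: MM1S multiple myeloma cell line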
[4] = target: Dihydroorotate dehydrogenase (quinone), mitochondrial (Plasmodium falciparum (isolate 3D7)) (UniProt Q08210); assay: inhibition of P. falciparum DHODH – biochemical, C-terminal His tag, absorbance 600 nm, primary screen (AID 1175); settings: PfDHODH enzyme, DCIP absorbance 600 nm; higher = more signal, called active from +8 up or from −8 down;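 note: recombinant parasite enzyme with a five histidine tag at its C terminus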
Chain of Dihydroorotate dehydrogenase (quinone), mitochondrial (Plasmodium falciparum (isolate 3D7)) (Q08210 whole entry, looked up): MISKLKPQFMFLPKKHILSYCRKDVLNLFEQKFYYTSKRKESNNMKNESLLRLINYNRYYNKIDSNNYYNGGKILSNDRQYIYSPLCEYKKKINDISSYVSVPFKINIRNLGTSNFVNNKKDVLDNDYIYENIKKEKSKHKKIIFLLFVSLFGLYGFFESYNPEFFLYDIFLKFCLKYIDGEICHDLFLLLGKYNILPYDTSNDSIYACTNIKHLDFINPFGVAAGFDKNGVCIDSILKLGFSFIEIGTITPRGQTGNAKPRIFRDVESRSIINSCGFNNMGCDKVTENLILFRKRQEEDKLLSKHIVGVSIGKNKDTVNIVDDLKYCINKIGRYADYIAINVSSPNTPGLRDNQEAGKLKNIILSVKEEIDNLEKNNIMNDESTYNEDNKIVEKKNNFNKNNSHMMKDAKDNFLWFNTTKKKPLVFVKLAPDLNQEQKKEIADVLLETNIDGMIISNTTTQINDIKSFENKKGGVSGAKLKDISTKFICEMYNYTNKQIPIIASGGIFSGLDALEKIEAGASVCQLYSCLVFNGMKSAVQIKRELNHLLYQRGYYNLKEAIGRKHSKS

[5] = inhibition of PAO1 biofilm formation – strain PAO1, LB-PBS medium, absorbance 600 nm, primary screen (AID 1176); settings: P. aeruginosa PAO1 growth/biofilm, A600, 12 h; higher = more signal
[6] = growth modulation of vineyard yeast isolate – strain RM11-1a, OD600, basal, 24 h, primary screen (AID 1177);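 note: cultures grown under basal conditions with no added stressor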; settings: S. cerevisiae RM11-1a growth, OD600, 24 h; higher = more signal, called active from +8 up or from −8 down
[7] = growth of efflux-deficient E. coli DRC39 – strain DRC39, OD650, 24 h, E. coli filamentation inducers, primary screen (AID 1178);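 note: growth measured as culture turbidity by optical density at 650 nm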; settings: E. coli DRC39 acrAB, higher = more signal, called active from +8 up or from −8 down
[8] = growth of efflux-deficient E. coli DRC39 – strain DRC39, OD650, 48 h, E. coli filamentation inducers, primary screen (AID 1179);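 note: screen aims at cell division blockers that make cells filament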; settings: E. coli DRC39 delta-acrAB growth, higher = more signal, called active from +8 up or from −8 down
[9] = viability profiling in RPMI8226 myeloma cells – cell-based, resazurin fluorescence, basal, 24 h, PK04 Diversity Set, profiling panel (AID 1180); settings: higher = more signal;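 note: RPMI8826 multiple myeloma cell line at 5000 cells per well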
[10] = target: E3 ubiquitin-protein ligase XIAP (Homo sapiens) (UniProt P98170); assay: small molecules binding XIAP protein – biophysical, small-molecule microarray, fluorescence 635 nm, primary screen (AID 1181); settings: higher = more signal;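 note: score merges 667 nm emission and signal to noise over triplicate slides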
Chain of E3 ubiquitin-protein ligase XIAP (Homo sapiens) (P98170 whole entry, looked up, the tested form may be a part): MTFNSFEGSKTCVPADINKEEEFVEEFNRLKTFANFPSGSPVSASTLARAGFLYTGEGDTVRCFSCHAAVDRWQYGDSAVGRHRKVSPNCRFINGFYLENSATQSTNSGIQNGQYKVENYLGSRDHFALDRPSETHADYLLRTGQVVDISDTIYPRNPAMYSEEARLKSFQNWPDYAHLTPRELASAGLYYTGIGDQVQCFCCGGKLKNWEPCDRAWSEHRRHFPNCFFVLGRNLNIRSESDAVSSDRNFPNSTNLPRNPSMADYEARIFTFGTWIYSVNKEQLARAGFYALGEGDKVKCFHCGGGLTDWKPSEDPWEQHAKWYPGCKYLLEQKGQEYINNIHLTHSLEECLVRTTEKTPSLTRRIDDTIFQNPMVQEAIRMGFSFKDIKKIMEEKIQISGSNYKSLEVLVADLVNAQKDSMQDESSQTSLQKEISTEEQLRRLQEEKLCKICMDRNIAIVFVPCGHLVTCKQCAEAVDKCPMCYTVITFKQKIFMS

[11] = tested on: XIP peptide (Xip251-270) binding; assay: XIP fragment 251-270 binding compounds – biochemical, small-molecule microarray, fluorescence 635/667 nm, 0.1 µg/mL protein, primary screen (AID 1182); settings: fluorescent protein binding, 635 nm, higher = more signal, called active from +8 up or from −8 down
XIP peptide (Xip251-270) = assay: compounds binding XIP fragment 251-270 – biochemical, small-molecule microarray, fluorescence 635/667 nm, 0.5 µg/mL protein, primary screen (AID 1183); settings: fluorescence 635 nm, higher = more signal
[12] = blood-stage malaria parasite viability loss – strain 3D7, DAPI fluorescence, 100 nL, primary screen (AID 1184);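 note: parasites grown inside human red blood cells in medium with human serum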; settings: P. falciparum 3D7 growth, 3 d, higher = more signal
[13] = target: Homeobox protein Hox-A13 (Mus musculus) (UniProt Q62424); assay: disruptors of Hoxa13 oligonucleotide interaction – biochemical, fluorescence polarization, labeled oligonucleotide, primary screen (AID 1185); settings: Hoxa13:DNA binding, 15 min, higher = more signal, called active from +8 up or from −8 down
Chain of Homeobox protein Hox-A13 (Mus musculus) (Q62424 whole entry, looked up): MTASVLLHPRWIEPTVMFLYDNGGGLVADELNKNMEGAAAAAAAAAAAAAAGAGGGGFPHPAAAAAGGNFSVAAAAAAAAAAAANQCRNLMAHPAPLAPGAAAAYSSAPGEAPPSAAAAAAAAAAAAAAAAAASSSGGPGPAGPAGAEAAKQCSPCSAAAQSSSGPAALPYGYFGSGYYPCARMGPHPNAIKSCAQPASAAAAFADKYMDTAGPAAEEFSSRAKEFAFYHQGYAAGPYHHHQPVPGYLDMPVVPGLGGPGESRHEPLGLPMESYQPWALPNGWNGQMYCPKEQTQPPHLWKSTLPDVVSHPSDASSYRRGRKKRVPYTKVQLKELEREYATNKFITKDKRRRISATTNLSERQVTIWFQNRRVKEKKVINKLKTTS

[14] = blockers of DNA damage checkpoint Chk1 activation – imaging, HeLa, hydroxyurea, phospho-Chk1 antibody, percent positive cells, primary screen (AID 1186); settings: hydroxyurea-induced phospho-Chk1 immunofluorescence imaging, higher = more signal
[15] = blockers of DNA damage checkpoint Chk1 activation – imaging, HeLa, hydroxyurea, phospho-Chk1 nuclear intensity, primary screen (AID 1187); settings: hydroxyurea-induced phospho-Chk1 immunofluorescence imaging, higher = more signal

Compound	z-score [1]	z-score [2]	z-score [3]	composite z-score [4]	z-score [5]	z-score [6]	z-score [7]	z-score [8]	z-score [9]	composite z-score [10]	composite z-score [11]	composite z-score (XIP peptide (Xip251-270))	z-score [12]	z-score [13]	z-score [14]	z-score [15]
C=CC[C@]1(C(=O)NCc2ccccc2)N=C(c2ccc(OCCCO)cc2)O[C@H]1c1ccccc1CN=[N+]=[N-]	0.238	-0.0802 (inactive)	-0.871 (inactive)	0.548 (inactive)	1.06 (inactive)	0.149 (inactive)	-0.0443 (inactive)	-1.25 (inactive)	-0.328	-0.0322	-0.274 (inactive)	0.338	-2.53	0.343 (inactive)	-0.158 (inactive)	-0.402 (inactive)
COc1ccc([C@H]2C[C@H]3C(Br)=C[C@@]2(CO)C(=O)[C@]32CO2)cc1	0.231	-4.42 (inactive)	-0.445 (inactive)	-0.174 (inactive)	0.118 (inactive)	-0.121 (inactive)	-0.0919 (inactive)	-0.0065 (inactive)	-0.384	0.0009	-0.358 (inactive)	-0.311	0.951	-1.05 (inactive)	-0.0281 (inactive)	0.202 (inactive)
CS(=O)(=O)CCOC(=O)C1=CC(CCCO)=CC(c2ccc(CN3CCCC3)cc2)N(Cc2cccc(OC(F)(F)F)c2)C=C1C(=O)OCCS(C)(=O)=O (stereo not given)	-0.207	-3.9 (inactive)	-0.527 (inactive)	-1.03 (inactive)	1.24 (inactive)	1.01 (inactive)	0.669 (inactive)	0.399 (inactive)	0.0703	-0.24	0.211 (inactive)	0.584	-2.79	-1.82 (inactive)	0.157 (inactive)	1.28 (inactive)
COc1ccc([Si](C)(C)[C@@H]2[C@@H](CCn3cc([C@H](O)c4ccccc4)nn3)O[C@]3(C(=O)N(Cc4cccc(N5CCC5=O)c4)c4ccccc43)[C@H]2C)cc1	0.736	-0.0294 (inactive)	-0.939 (inactive)	0.219 (inactive)	2.05 (inactive)	1.01 (inactive)	0.603 (inactive)	0.127 (inactive)	0.123	0.0345	0.863 (inactive)	0.46	-2.48	-2.8 (inactive)	-0.529 (inactive)	-0.414 (inactive)
OB1C=CCC(CCc2ccccc2)O1 (stereo not given)	-0.246	-3.2 (inactive)	0.506 (inactive)	-0.685 (inactive)	1.45 (inactive)	-2.36 (inactive)	2.73 (inactive)	0.96 (inactive)	0.23	-0.275	-1.15 (inactive)	0.965	-0.355	-2.13 (inactive)	-0.591 (inactive)	-0.212 (inactive)
O=C1OCCC=C[C@H]2OC34C=CCN(CCN5CCOCC5)C(=O)[C@H]3N(CCCCCO)C(=O)[C@@H]4C12 (stereo not given in full)	-0.123	-0.987 (inactive)	0.673 (inactive)	0.233 (inactive)	-0.484 (inactive)	-0.112 (inactive)	0.298 (inactive)	0.732 (inactive)	0.571	-0.0144	0.272 (inactive)	0.348	0.124	-5.57 (inactive)	0.139 (inactive)	0.357 (inactive)
Cc1ccc(C2C3C(=O)CC4C(=O)N(c5ccccc5)C(=O)C4C3CN2S(=O)(=O)c2ccc(C)cc2)cc1 (stereo not given)	-0.419	1.05 (inactive)	-0.936 (inactive)	-0.274 (inactive)	0.201 (inactive)	1.24 (inactive)	-0.478 (inactive)	0.384 (inactive)	-0.82	-0.173	0.053 (inactive)	0.785	0.395	-3.61 (inactive)	0.951 (inactive)	1 (inactive)
CCOC(=O)[C@H]1C/C=C/C[C@H](C(=O)OCC)C(=O)O[C@H]2[C@@H](OC)O[C@H](CO)[C@@H](OC(=O)c3ccc(Br)cc3)[C@@H]2OC1=O	-0.349	-0.775 (inactive)	-1.77 (inactive)	-1.88 (inactive)	0.787 (inactive)	0.807 (inactive)	0.612 (inactive)	0.485 (inactive)	-2.49	-0.283	0.146 (inactive)	-0.103	-1.11	-1.2 (inactive)	-0.0241 (inactive)	0.237 (inactive)
CC(C)(C)OC(=O)CC[C@]1(C(=O)NCCN2CCOCC2)COC(c2ccc(OCCCO)cc2)=N1	0.0093	0.321 (inactive)	0.382 (inactive)	0.731 (inactive)	-0.525 (inactive)	0.345 (inactive)	0.119 (inactive)	1.18 (inactive)	0.513	-0.0118	1.16 (inactive)	0.759	0.51	-3.66 (inactive)	-0.131 (inactive)	0.0826 (inactive)
CCCCCCCCCCC(O)C1C=CC2C(=O)NC(=O)C2N1Nc1ccc(Cl)cc1Cl (stereo not given)	-2.55	-1.08 (inactive)	-1.76 (inactive)	0.762 (inactive)	0.201 (inactive)	1.69 (inactive)	-0.801 (inactive)	-1.27 (inactive)	-1.51	-0.102	3.34 (inactive)	-0.333	-0.642	-0.739 (inactive)	0.387 (inactive)	0.006 (inactive)
